# Test results reported in article PMC8384837, “Expanding the binding specificity for RNA recognition by a PUF domain”.
# Legend:
# Assay in all cases: yeast three-hybrid, YBZ-1, SC-Leu-His + 0.5 mM 3-AT, 4 days
# Settings in all cases: tags: N-Gal4 AD-HA kept; label: inside an RPR1-promoter hybrid RNA with tandem MS2 sites; ssRNA
# PUM1 PUF domain R4-NRR = PUM1 PUF domain R4-NRR (Homo sapiens, UniProt Q14671 828-1176, H972R;Q975R)
# How it was run: (§1)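 The interaction score is the logarithmic change in variant frequency from input to selection. It uses log2, with a pseudocount of 1 for absent variants, and frequencies came from PCR-amplified, Illumina-sequenced repeat regions. The libraries were Pumilio-1 PUF domains randomized at the three base-contacting residues per repeat, co-expressed with matching RNA elements in strain YBZ-1 (LexA–MS2 coat fusion, HIS3 reporter). Plating lasted four days on SC-Leu (input) or SC-Leu-His + 0.5 mM 3-AT (selection).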
# PUM1 PUF domain R7-ERQ = PUM1 PUF domain R7-ERQ (Homo sapiens, UniProt Q14671 828-1176, S1079E;N1080R;E1083Q)
# Sequence of PUM1 PUF domain R7-ERQ (Q14671 828-1176 S1079E/N1080R/E1083Q): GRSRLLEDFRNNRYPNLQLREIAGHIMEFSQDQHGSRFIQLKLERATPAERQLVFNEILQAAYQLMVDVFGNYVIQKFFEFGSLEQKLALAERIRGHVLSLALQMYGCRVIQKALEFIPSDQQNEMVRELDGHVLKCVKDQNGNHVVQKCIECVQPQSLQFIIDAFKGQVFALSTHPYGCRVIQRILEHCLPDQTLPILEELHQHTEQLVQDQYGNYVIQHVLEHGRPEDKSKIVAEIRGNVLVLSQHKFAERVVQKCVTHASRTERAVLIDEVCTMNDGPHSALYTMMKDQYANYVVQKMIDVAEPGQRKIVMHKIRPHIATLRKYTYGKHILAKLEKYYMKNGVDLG
# How it was run: as §1
# PUM1 PUF domain R8-YYK = PUM1 PUF domain R8-YYK (Homo sapiens, UniProt Q14671 828-1176, N1122Y;Q1126K)
# How it was run: as §1
# PUM1 PUF domain R3-GYF = PUM1 PUF domain R3-GYF (Homo sapiens, UniProt Q14671 828-1176, C935G;R936Y;Q939F)
# How it was run: as §1
# PUM1 PUF domain R5-MRG = PUM1 PUF domain R5-MRG (Homo sapiens, UniProt Q14671 828-1176, C1007M;Q1011G)
# How it was run: as §1
# PUM1 PUF domain R3-YRF = PUM1 PUF domain R3-YRF (Homo sapiens, UniProt Q14671 828-1176, C935Y;Q939F)
# How it was run: as §1
# PUM1 PUF domain R3-RQE = PUM1 PUF domain R3-RQE (Homo sapiens, UniProt Q14671 828-1176, C935R;R936Q;Q939E)
# How it was run: as §1
# PUM1 PUF domain R3-RQP = PUM1 PUF domain R3-RQP (Homo sapiens, UniProt Q14671 828-1176, C935R;R936Q;Q939P)
# How it was run: as §1
# PUM1 PUF domain R5-KRE = PUM1 PUF domain R5-KRE (Homo sapiens, UniProt Q14671 828-1176, C1007K;Q1011E)
# Sequence of PUM1 PUF domain R5-KRE (Q14671 828-1176 C1007K/Q1011E): as the sequence (Q14671 828-1176 S1079E/N1080R/E1083Q) above, with C180K, Q184E, E252S, R253N, Q256E counted along it
# How it was run: as §1
# PUM1 PUF domain R5-KSW = PUM1 PUF domain R5-KSW (Homo sapiens, UniProt Q14671 828-1176, C1007K;R1008S;Q1011W)
# Sequence of PUM1 PUF domain R5-KSW (Q14671 828-1176 C1007K/R1008S/Q1011W): as the sequence (Q14671 828-1176 S1079E/N1080R/E1083Q) above, with C180K, R181S, Q184W, E252S, R253N, Q256E counted along it
# How it was run: as §1
sequence,measurement,setting,value
GGCUAGAACUAGUGGAUCCCCCGGCGCCCGGCGGCUCGAGCCCGGGUAAGUGUAUAUAGUCUGCAUGCCGCCGGGCGCCAUGCCUGCAGGUCGACUCUAGAAAACAUG,binding signal,PUM1 PUF domain R4-NRR,1.51 log2 enrichment (interaction score)
GGCUAGAACUAGUGGAUCCCCCGGCGCCCGGCGGCUCGAGCCCGGGUAAGUGUACAUAGUCUGCAUGCCGCCGGGCGCCAUGCCUGCAGGUCGACUCUAGAAAACAUG,binding signal,PUM1 PUF domain R4-NRR,3.57 log2 enrichment (interaction score)
GGCUAGAACUAGUGGAUCCCCCGGCGCCCGGCGGCUCGAGCCCGGGUAAGUCUAAAUAGUCUGCAUGCCGCCGGGCGCCAUGCCUGCAGGUCGACUCUAGAAAACAUG,binding signal,PUM1 PUF domain R7-ERQ,2.6 log2 enrichment (interaction score)
GGCUAGAACUAGUGGAUCCCCCGGCGCCCGGCGGCUCGAGCCCGGGUAAGCGUAAAUAGUCUGCAUGCCGCCGGGCGCCAUGCCUGCAGGUCGACUCUAGAAAACAUG,binding signal,PUM1 PUF domain R8-YYK,4.78 log2 enrichment (interaction score)
GGCUAGAACUAGUGGAUCCCCCGGCGCCCGGCGGCUCGAGCCCGGGUAAGUGUAAAUAGUCUGCAUGCCGCCGGGCGCCAUGCCUGCAGGUCGACUCUAGAAAACAUG,binding signal,PUM1 PUF domain R3-GYF,5.74 log2 enrichment (interaction score)
same,binding signal,PUM1 PUF domain R5-MRG,0.66 log2 enrichment (interaction score)
same,binding signal,PUM1 PUF domain R3-YRF,1.16 log2 enrichment (interaction score)
GGCUAGAACUAGUGGAUCCCCCGGCGCCCGGCGGCUCGAGCCCGGGUAAGUGUUAAUAGUCUGCAUGCCGCCGGGCGCCAUGCCUGCAGGUCGACUCUAGAAAACAUG,binding signal,PUM1 PUF domain R5-MRG,3.12 log2 enrichment (interaction score)
GGCUAGAACUAGUGGAUCCCCCGGCGCCCGGCGGCUCGAGCCCGGGUAAGUGUAAUUAGUCUGCAUGCCGCCGGGCGCCAUGCCUGCAGGUCGACUCUAGAAAACAUG,binding signal,PUM1 PUF domain R3-RQE,2.81 log2 enrichment (interaction score)
same,binding signal,PUM1 PUF domain R3-RQP,3.85 log2 enrichment (interaction score)
GGCUAGAACUAGUGGAUCCCCCGGCGCCCGGCGGCUCGAGCCCGGGUAAGUGUAAGUAGUCUGCAUGCCGCCGGGCGCCAUGCCUGCAGGUCGACUCUAGAAAACAUG,binding signal,PUM1 PUF domain R3-YRF,5.65 log2 enrichment (interaction score)
GGCUAGAACUAGUGGAUCCCCCGGCGCCCGGCGGCUCGAGCCCGGGUAAGUGUCAAUAGUCUGCAUGCCGCCGGGCGCCAUGCCUGCAGGUCGACUCUAGAAAACAUG,binding signal,PUM1 PUF domain R5-KRE,2.98 log2 enrichment (interaction score)
same,binding signal,PUM1 PUF domain R5-MRG,0.97 log2 enrichment (interaction score)
same,binding signal,PUM1 PUF domain R5-KSW,2.82 log2 enrichment (interaction score)
